# From the supplement of paper PMC8728848
# This is one part of a sample in which the strongest signals are shown more often than they occur.
# B1: E-Selectin (Homo sapiens), P16581 (protein)
# chain: MIASQFLSALTLVLLIKESGAWSYNTSTEAMTYDEASAYCQQRYTHLVAIQNKEEIEYLNSILSYSPSYYWIGIRKVNNVWVWVGTQKPLTEEAKNWAPGEPNNRQKDEDCVEIYIKREKDVGMWNDERCSKKKLALCYTAACTNTSCSGHGECVETINNYTCKCDPGFSGLKCEQIVNCTALESPEHGSLVCSHPLGNFSYNSSCSISCDRGYLPSSMETMQCMSSGEWSAPIPACNVVECDAVTNPANGFVECFQNPGSFPWNTTCTFDCEEGFELMGAQSLQCTSSGNWDNEKPTCKAVTCRAVRQPQNGSVRCSHSPAGEFTFKSSCNFTCEEGFMLQGPAQVECTTQGQWTQQIPVCEAFQCTALSNPERGYMNCLPSASGSFRYGSSCEFSCEQGFVLKGSKRLQCGPTGEWDNEKPTCEAVRCDAVHQPPKGLVRCAHSPIGEFTYKSSCAFSCEEGFELHGSTQLECTSQGQWTEEVPSCQVVKCSSLAVPGKINMSCSGEPVFGTVCKFACPEGWTLNGSAARTCGATGHWSGLLPTCEAPTESNIPLVAGLSAAGLSLLTLAPFLLWLRKCLRKAKKFVPASSCQSLESDGSYQKPSYIL
# B2: Clec49 (Caenorhabditis elegans) (protein)
# chain: MTRLTLLLFGLLGAATAQTCNTGGIYNEQFNRCYQYFTAPAQFSFAEQQCNLLGGHLASVQNGQENALLQSNAANSFKRSNYSDYWIGATDLETSGTWKWTDPSVTFDYSNWQLGEPQSGSDCAIQDKGDGTWSAIGCTSYRPYVCVTPVIMTATCPPITTPIPTTCPTPAPCPIKQCVPSCDQGWTYFSPTDFCYRVYHGEKFNDAEASCVLLGGHLASIHSLTENTFVNNIASCGIKEGKYEHLAWIGMRKVGQDWVWTDGTPSDYFNWAPKQPDNPKKELCVQTAPDLSHDKWYENWNNLECNEVMRAYICKKASIHN
# Experiments:
# Test in all cases: glycan array binding signal (z-score within array); higher = stronger binding
# Conditions in all cases: glycan notation: IUPAC condensed, linker removed
# [1] = molecular target: Fuc(a1-2)Gal(b1-4)[Fuc(a1-3)]GlcNAc(b1-3)Gal(b1-4)[Fuc(a1-3)]GlcNAc
# In short: (§1)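 Arrays were curated from the Consortium for Functional Glycomics database, 3228 in total, and kept only where the protein sequence was available. Binding is expressed as a within-array Z-score. This score was averaged across arrays of the same protein sequence at different concentrations or buffers and across linkers, and negative values can be read as non-binding.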
# [2] = molecular target: Fuc(a1-2)[Gal(a1-3)]Gal(b1-4)Glc
# In short: as §1
# [3] = molecular target: Fuc(a1-4)GlcNAc
# In short: as §1
# [4] = molecular target: Gal(a1-3)[Gal(a1-4)]Gal(b1-4)GlcNAc
# In short: as §1
# [5] = molecular target: Gal(b1-3)GlcNAc(b1-3)Gal(b1-4)GlcNAc
# In short: as §1
# [6] = molecular target: Gal(b1-4)Glc
# In short: as §1
# [7] = molecular target: Gal(b1-4)GlcNAc(b1-2)Man(a1-3)[Gal(b1-4)GlcNAc(b1-2)Man(a1-6)]Man(b1-4)GlcNAc(b1-4)GlcNAc
# In short: as §1
# [8] = molecular target: Gal(b1-4)GlcNAc(b1-3)Gal(b1-4)Glc
# In short: as §1
# [9] = molecular target: Gal(b1-4)GlcNAc(b1-3)[GlcNAc(b1-6)]Gal(b1-4)GlcNAc
# In short: as §1
# [10] = molecular target: Gal3S(b1-3)[Fuc(a1-4)]GlcNAc
# In short: as §1
# [11] = molecular target: Gal3S(b1-4)Glc
# In short: as §1
# [12] = molecular target: Gal4S6S(b1-4)GlcNAc
# In short: as §1
# [13] = molecular target: Gal6S(b1-4)Glc
# In short: as §1
# [14] = molecular target: Glc(b1-6)Glc
# In short: as §1
# [15] = molecular target: GlcNAc(b1-2)Gal(b1-3)GalNAc
# In short: as §1
# [16] = molecular target: GlcNAc(b1-3)Gal
# In short: as §1
# [17] = molecular target: GlcNAc(b1-3)GalNAc
# In short: as §1
# [18] = molecular target: GlcNAc(b1-3)[GlcNAc(b1-4)][GlcNAc(b1-6)]GlcNAc
# In short: as §1
# [19] = molecular target: GlcNAc(b1-3)[GlcNAc(b1-6)]GlcNAc(b1-4)GlcNAc
# In short: as §1
# [20] = molecular target: Man(a1-3)[Man(a1-6)]Man(a1-6)[Man(a1-3)]Man
# In short: as §1
# [21] = molecular target: Neu5Ac(a2-3)Gal(b1-3)GalNAc(b1-3)Gal(a1-4)Gal(b1-4)Glc
# In short: as §1
# [22] = molecular target: Neu5Ac(a2-3)Gal(b1-3)[Fuc(a1-4)]GlcNAc
# In short: as §1
# [23] = molecular target: Neu5Ac(a2-3)Gal(b1-3)[Fuc(a1-4)]GlcNAc(b1-3)Gal(b1-4)[Fuc(a1-3)]GlcNAc
# In short: as §1
# [24] = molecular target: Neu5Ac(a2-3)Gal(b1-4)GlcNAc(b1-2)Man(a1-3)[Neu5Ac(a2-3)Gal(b1-4)GlcNAc(b1-2)Man(a1-6)]Man(b1-4)GlcNAc(b1-4)GlcNAc
# In short: as §1
# [25] = molecular target: Neu5Ac(a2-3)Gal(b1-4)[Fuc(a1-3)]GlcNAc(b1-3)Gal
# In short: as §1
# [26] = molecular target: Neu5Ac(a2-6)Gal(b1-4)GlcNAc(b1-2)Man(a1-6)[GlcNAc(b1-2)Man(a1-3)]Man(b1-4)GlcNAc(b1-4)GlcNAc
# In short: as §1
# [27] = molecular target: Neu5Ac(a2-6)GalNAc(b1-4)GlcNAc
# In short: as §1
# [28] = molecular target: Neu5Ac9Ac(a2-6)Gal(b1-4)GlcNAc
# In short: as §1
# [29] = molecular target: Neu5Gc(a2-3)Gal(b1-3)[Fuc(a1-4)]GlcNAc
# In short: as §1
# [30] = molecular target: Neu5Gc(a2-6)GalNAc
# In short: as §1
# [31] = molecular target: Neu5Ac(a2-3)Gal(b1-3)GalNAc(b1-4)[Neu5Ac(a2-8)Neu5Ac(a2-3)]Gal(b1-4)Glc
# In short: as §1
# [32] = molecular target: Neu5Ac(a2-3)Gal(b1-3)GlcNAc(b1-2)[Neu5Ac(a2-3)Gal(b1-3)GlcNAc(b1-4)]Man(a1-6)[Neu5Ac(a2-3)Gal(b1-3)GlcNAc(b1-2)Man(a1-3)]Man(b1-4)GlcNAc(b1-4)GlcNAc
# In short: as §1
# [33] = molecular target: Neu5Ac(a2-3)Gal(b1-4)GlcNAc(b1-3)Gal(b1-4)GlcNAc(b1-2)Man(a1-3)[Neu5Ac(a2-3)Gal(b1-4)GlcNAc(b1-3)Gal(b1-4)GlcNAc(b1-2)Man(a1-6)]Man(b1-4)GlcNAc(b1-4)GlcNAc
# In short: as §1
# [34] = molecular target: Neu5Ac(a2-3)Gal(b1-4)GlcNAc(b1-3)Gal(b1-4)GlcNAc(b1-3)Gal(b1-4)GlcNAc(b1-2)Man(a1-3)[Neu5Ac(a2-3)Gal(b1-4)GlcNAc(b1-3)Gal(b1-4)GlcNAc(b1-3)Gal(b1-4)GlcNAc(b1-2)Man(a1-6)]GalNAc
# In short: as §1
# [35] = molecular target: Neu5Ac(a2-3)Gal(b1-4)[Fuc(a1-3)]GlcNAc(b1-3)GalNAc
# In short: as §1
# [36] = molecular target: Neu5Ac(a2-3)[GalNAc(b1-4)]Gal(b1-4)Glc
# In short: as §1
# [37] = molecular target: Neu5Ac(a2-6)Gal(b1-4)GlcNAc(b1-2)[Neu5Ac(a2-6)Gal(b1-4)GlcNAc(b1-6)]Man(a1-6)[Neu5Ac(a2-6)Gal(b1-4)GlcNAc(b1-2)Man(a1-3)][GlcNAc(b1-4)]Man(b1-4)GlcNAc(b1-4)GlcNAc
# In short: as §1
# [38] = molecular target: Neu5Ac(a2-6)Gal(b1-4)GlcNAc(b1-3)Gal(b1-4)GlcNAc
# In short: as §1
# [39] = molecular target: Neu5Ac(a2-6)Gal(b1-4)GlcNAc(b1-3)Gal(b1-4)GlcNAc(b1-3)Gal(b1-4)GlcNAc(b1-2)Man(a1-3)[Neu5Ac(a2-6)Gal(b1-4)GlcNAc(b1-3)Gal(b1-4)GlcNAc(b1-3)Gal(b1-4)GlcNAc(b1-2)Man(a1-6)]GalNAc
# In short: as §1
# [40] = molecular target: Neu5Ac(a2-6)Gal(b1-4)GlcNAc(b1-3)Gal(b1-4)GlcNAc(b1-3)[Neu5Ac(a2-6)Gal(b1-4)GlcNAc(b1-3)Gal(b1-4)GlcNAc(b1-6)]GalNAc
# In short: as §1
# [41] = molecular target: Neu5Ac(a2-6)Gal(b1-4)GlcNAc(b1-3)Gal(b1-4)[Fuc(a1-3)]GlcNAc(b1-3)Gal(b1-4)[Fuc(a1-3)]GlcNAc
# In short: as §1
# [42] = molecular target: Neu5Ac(a2-8)Neu5Ac(a2-3)Gal(b1-4)Glc
# In short: as §1
# [43] = molecular target: Neu5Ac(a2-8)Neu5Ac(a2-3)[GalNAc(b1-4)]Gal(b1-4)Glc
# In short: as §1
binder,measurement,setting,value
B1,glycan array binding signal (z-score),[1],-0.198
same,glycan array binding signal (z-score),[2],-0.226
same,glycan array binding signal (z-score),[3],-0.173
same,glycan array binding signal (z-score),[4],-0.265
same,glycan array binding signal (z-score),[5],-0.181
same,glycan array binding signal (z-score),[6],-0.251
same,glycan array binding signal (z-score),[7],-0.189
same,glycan array binding signal (z-score),[8],-0.075
same,glycan array binding signal (z-score),[9],-0.027
same,glycan array binding signal (z-score),[10],1.21
same,glycan array binding signal (z-score),[11],-0.07
same,glycan array binding signal (z-score),[12],0.276
same,glycan array binding signal (z-score),[13],-0.044
same,glycan array binding signal (z-score),[14],-0.134
same,glycan array binding signal (z-score),[15],-0.209
same,glycan array binding signal (z-score),[16],-0.024
same,glycan array binding signal (z-score),[17],-0.266
same,glycan array binding signal (z-score),[18],-0.261
same,glycan array binding signal (z-score),[19],-0.105
same,glycan array binding signal (z-score),[20],-0.209
same,glycan array binding signal (z-score),[21],-0.173
same,glycan array binding signal (z-score),[22],9.04
same,glycan array binding signal (z-score),[23],3.76
same,glycan array binding signal (z-score),[24],-0.122
same,glycan array binding signal (z-score),[25],3.07
same,glycan array binding signal (z-score),[26],-0.282
same,glycan array binding signal (z-score),[27],-0.117
same,glycan array binding signal (z-score),[28],-0.181
same,glycan array binding signal (z-score),[29],12.1
same,glycan array binding signal (z-score),[30],-0.239
B2,glycan array binding signal (z-score),[31],-0.511
same,glycan array binding signal (z-score),[32],3.69
same,glycan array binding signal (z-score),[33],2.19
same,glycan array binding signal (z-score),[34],5.23
same,glycan array binding signal (z-score),[35],14.5
same,glycan array binding signal (z-score),[36],-0.075
same,glycan array binding signal (z-score),[37],0.372
same,glycan array binding signal (z-score),[38],-0.634
same,glycan array binding signal (z-score),[39],0.32
same,glycan array binding signal (z-score),[40],2.58
same,glycan array binding signal (z-score),[41],0.181
same,glycan array binding signal (z-score),[42],-0.326
same,glycan array binding signal (z-score),[43],-0.424
